The record followed here is the supplement of paper PMC3545927.

In this test the target is furin, P09958. The test is described as follows: furin cleavage Z-score vs untreated control; higher = more cleavage, active = 3.5 or more, inactive = 1 or less, 8 variable residues between constant flanks. An outline of the steps: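 To give the cleavage Z-score, log read counts were set against furin-free reactions, lowess-adjusted and scaled by median absolute deviation. These counts came from PCR adapter-tagged, sequenced DNA released when purified furin cut 8-mer peptides fused to a cDNA oligonucleotide and held on magnetic beads by their N-terminus. Digests were 0.01 ml, 1:10 enzyme:substrate, in 50 mM HEPES pH 7.5 with CaCl2 and NaCl, for 7.5, 15 or 30 min.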
furin, P09958, sequence (P09958 whole entry, the tested form may be a part): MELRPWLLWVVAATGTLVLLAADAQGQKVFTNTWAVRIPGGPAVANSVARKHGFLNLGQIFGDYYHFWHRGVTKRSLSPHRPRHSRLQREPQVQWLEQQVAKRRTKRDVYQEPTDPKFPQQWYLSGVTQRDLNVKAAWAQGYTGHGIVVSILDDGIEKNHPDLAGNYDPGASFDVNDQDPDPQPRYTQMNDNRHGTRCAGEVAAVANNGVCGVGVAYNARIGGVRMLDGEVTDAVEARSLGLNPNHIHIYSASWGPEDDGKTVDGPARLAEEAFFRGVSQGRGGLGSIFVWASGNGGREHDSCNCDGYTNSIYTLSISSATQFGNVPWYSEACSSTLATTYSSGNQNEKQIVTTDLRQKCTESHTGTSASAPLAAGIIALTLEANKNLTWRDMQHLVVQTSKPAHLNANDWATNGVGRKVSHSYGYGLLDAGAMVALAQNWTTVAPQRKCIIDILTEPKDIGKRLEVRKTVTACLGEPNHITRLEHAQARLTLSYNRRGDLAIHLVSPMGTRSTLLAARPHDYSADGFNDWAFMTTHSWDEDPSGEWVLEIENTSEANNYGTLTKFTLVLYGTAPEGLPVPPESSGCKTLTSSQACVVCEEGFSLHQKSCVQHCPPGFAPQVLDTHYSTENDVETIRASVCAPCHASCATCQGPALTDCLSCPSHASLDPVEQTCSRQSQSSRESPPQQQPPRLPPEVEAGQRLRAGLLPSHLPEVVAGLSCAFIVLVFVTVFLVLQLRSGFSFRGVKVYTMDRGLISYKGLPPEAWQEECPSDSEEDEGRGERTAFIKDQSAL

Some of the results follow. The true hit rate is not given.

As for CAEVVTHTWVAGNASASA [HC149], the “furin cleavage Z-score” value is, setting by setting: (7.5 min) -0.408 (inactive); (15 min) -0.439 (inactive); (30 min) 0.597 (inactive).

CALAYGLRSKAGNASASA [TR9]: the “furin cleavage Z-score” value (7.5 min) was -0.353 (inactive), the “furin cleavage Z-score” value (15 min) is 0.335 (inactive) and the “furin cleavage Z-score” value (30 min) is -1.59 (inactive).

As to CASTYCSAHLAGNASASA [HC2509], the “furin cleavage Z-score” value (7.5 min) was -0.262 (inactive), the “furin cleavage Z-score” value (15 min) is -0.642 (inactive) and the “furin cleavage Z-score” value (30 min) is 2.3.

For CAEVHCHRPSAGNASASA [HC2355], the “furin cleavage Z-score” value (7.5 min) amounted to 1.25, the “furin cleavage Z-score” value (15 min) was 0.809 (inactive) and the “furin cleavage Z-score” value (30 min) came out at 1.14.

On to CARTKRYVVFAGNASASA [FS-2095], for which the “furin cleavage Z-score” value was 4.82 (active) (7.5 min), 4.06 (active) (15 min) and 6.56 (active) (30 min).

Consider CARTKRDVYQAGNASASA [FS-2825], for which the “furin cleavage Z-score” value (7.5 min) is 9.66 (active), the “furin cleavage Z-score” value (15 min) was 11.4 (active) and the “furin cleavage Z-score” value (30 min) is 9.76 (active).

On to CARKGRYKAFAGNASASA [FS-2960], for which the “furin cleavage Z-score” value (7.5 min) was -0.402 (inactive), the “furin cleavage Z-score” value (15 min) was -0.376 (inactive) and the “furin cleavage Z-score” value (30 min) was -0.0128 (inactive).

Regarding CAVAVEPVVFAGNASASA [HC645], the “furin cleavage Z-score” value (7.5 min) was found to be 1.23, the “furin cleavage Z-score” value (15 min) is -0.0223 (inactive) and the “furin cleavage Z-score” value (30 min) is -0.472 (inactive).

Consider CAEISVPAEIAGNASASA [HC1294], for which the “furin cleavage Z-score” value by setting is: (7.5 min) -0.695 (inactive); (15 min) -1.61 (inactive); (30 min) -1.39 (inactive).

Regarding CASTFCSAHLAGNASASA [HC2507], the “furin cleavage Z-score” value by setting is: (7.5 min) -0.833 (inactive); (15 min) -0.376 (inactive); (30 min) -0.904 (inactive).

As for CAQLEVVTSTAGNASASA [HC2282], the “furin cleavage Z-score” value by setting is: (7.5 min) 0.398 (inactive); (15 min) 1.61; (30 min) 0.854 (inactive).

With CAYLYGVGSSAGNASASA [HC511], the “furin cleavage Z-score” value (7.5 min) is 0.568 (inactive), the “furin cleavage Z-score” value (15 min) is -0.0293 (inactive) and the “furin cleavage Z-score” value (30 min) was 0.0874 (inactive).

Take CAAPPRARRHAGNASASA [FS-975]: the “furin cleavage Z-score” value (7.5 min) was 8.59 (active), the “furin cleavage Z-score” value (15 min) is 9.67 (active) and the “furin cleavage Z-score” value (30 min) was 6.85 (active).

On to CASRRRMKRVAGNASASA [FS-1167], for which the “furin cleavage Z-score” value (7.5 min) was 11 (active), the “furin cleavage Z-score” value (15 min) was 12 (active) and the “furin cleavage Z-score” value (30 min) was 9.11 (active).

In the case of CAARKMIGGHAGNASASA [HC623], the “furin cleavage Z-score” value was 0.0211 (inactive) (7.5 min), 1.66 (15 min) and 1.13 (30 min).

For CASRRRARRHAGNASASA [FS-1416], the “furin cleavage Z-score” value was 7.59 (active) (7.5 min), 6.18 (active) (15 min) and 7.01 (active) (30 min).

Take CASRIRIERVAGNASASA [FS-1087]: the “furin cleavage Z-score” value by setting is: (7.5 min) 0.306 (inactive); (15 min) 3.11; (30 min) 2.24.

CAPPLRAWRHAGNASASA [HC1618]: the “furin cleavage Z-score” value runs as follows: (7.5 min) -0.103 (inactive); (15 min) 0.906 (inactive); (30 min) -0.71 (inactive).

With CASRRRFYRPAGNASASA [FS-506], the “furin cleavage Z-score” value reads like this: (7.5 min) -1.15 (inactive); (15 min) 0.235 (inactive); (30 min) -2.19 (inactive).

On to CAARQRTRRHAGNASASA [FS-1112], for which the “furin cleavage Z-score” value was 11.1 (active) (7.5 min), 12.6 (active) (15 min) and 10 (active) (30 min).

Take CASRRRTRRPAGNASASA [FS-873]: the “furin cleavage Z-score” value (7.5 min) was 0.729 (inactive), the “furin cleavage Z-score” value (15 min) was 0.54 (inactive) and the “furin cleavage Z-score” value (30 min) is 0.884 (inactive).

As for CAEVLCHRPSAGNASASA [HC2345], the “furin cleavage Z-score” value reads like this: (7.5 min) 1.1; (15 min) -0.279 (inactive); (30 min) 0.507 (inactive).

Consider CAMEECSQHDAGNASASA [HC1771], for which the “furin cleavage Z-score” value runs as follows: (7.5 min) -0.304 (inactive); (15 min) 0.175 (inactive); (30 min) 0.222 (inactive).

In the case of CAAVQTNWQKAGNASASA [HC1035], the “furin cleavage Z-score” value was 0.252 (inactive) (7.5 min), 0.157 (inactive) (15 min) and -0.0579 (inactive) (30 min).

As for CAMYVGGVEHAGNASASA [HC476], the “furin cleavage Z-score” value by setting is: (7.5 min) -0.473 (inactive); (15 min) -0.882 (inactive); (30 min) -0.205 (inactive).

Regarding CATTPFSGSWAGNASASA [HC46], the “furin cleavage Z-score” value (7.5 min) is -0.133 (inactive), the “furin cleavage Z-score” value (15 min) is -0.615 (inactive) and the “furin cleavage Z-score” value (30 min) is -0.727 (inactive).

Turning to CATPPRSKRVAGNASASA [FS-1096], the “furin cleavage Z-score” value was 4.55 (active) (7.5 min), 6.1 (active) (15 min) and 4.13 (active) (30 min).

In the case of CAVVCCSMYYAGNASASA [HC2069], the “furin cleavage Z-score” value runs as follows: (7.5 min) -0.54 (inactive); (15 min) -0.258 (inactive); (30 min) -1.53 (inactive).

CAYVQMVIIKAGNASASA [HC627]: the “furin cleavage Z-score” value runs as follows: (7.5 min) -1.63 (inactive); (15 min) -1.94 (inactive); (30 min) -0.568 (inactive).

Take CAAGRRALRSAGNASASA [FS-1182]: the “furin cleavage Z-score” value reads like this: (7.5 min) 4.32 (active); (15 min) 4.3 (active); (30 min) 3.06.

Regarding CAQLVRALRSAGNASASA [FS-848], the “furin cleavage Z-score” value runs as follows: (7.5 min) 7.22 (active); (15 min) 7.99 (active); (30 min) 7.1 (active).

CAAGTRTIASAGNASASA [HC703]: the “furin cleavage Z-score” value by setting is: (7.5 min) 0.83 (inactive); (15 min) 0.675 (inactive); (30 min) 0.11 (inactive).

CAKNGRPLRSAGNASASA [FS-341]: the “furin cleavage Z-score” value by setting is: (7.5 min) 0.926 (inactive); (15 min) 2.59; (30 min) 0.891 (inactive).

CAKQFRALRSAGNASASA [FS-1595]: the “furin cleavage Z-score” value (7.5 min) was 4.54 (active), the “furin cleavage Z-score” value (15 min) is 5.86 (active) and the “furin cleavage Z-score” value (30 min) was 4.56 (active).

Take CAGCPERLASAGNASASA [HC386]: the “furin cleavage Z-score” value (7.5 min) stood at 1.74, the “furin cleavage Z-score” value (15 min) is 0.605 (inactive) and the “furin cleavage Z-score” value (30 min) was -0.259 (inactive).

As to CAVYVRVSRFAGNASASA [FS-518], the “furin cleavage Z-score” value by setting is: (7.5 min) 3.44; (15 min) 4.83 (active); (30 min) 6.25 (active).

Take CASRLRFDRFAGNASASA [FS-505]: the “furin cleavage Z-score” value (7.5 min) is -0.495 (inactive), the “furin cleavage Z-score” value (15 min) is 0.902 (inactive) and the “furin cleavage Z-score” value (30 min) was -0.181 (inactive).

Turning to CAVRARFVRFAGNASASA [FS-1433], the “furin cleavage Z-score” value reads like this: (7.5 min) 9.46 (active); (15 min) 9.43 (active); (30 min) 8.99 (active).

Turning to CALRIRNVRFAGNASASA [FS-1465], the “furin cleavage Z-score” value runs as follows: (7.5 min) 2.76; (15 min) 6.35 (active); (30 min) 7.62 (active).

As for CAREARAVIFAGNASASA [FS-3186], the “furin cleavage Z-score” value was -0.327 (inactive) (7.5 min), -0.0656 (inactive) (15 min) and 2.23 (30 min).

Take CAVYARVSRFAGNASASA [FS-517]: the “furin cleavage Z-score” value was 0.958 (inactive) (7.5 min), 0.514 (inactive) (15 min) and 2.26 (30 min).

CAVRCCSMSYAGNASASA [HC2013]: the “furin cleavage Z-score” value (7.5 min) is 0.204 (inactive), the “furin cleavage Z-score” value (15 min) was -0.014 (inactive) and the “furin cleavage Z-score” value (30 min) was 0.753 (inactive).

For the sequence CAALEVVTSTAGNASASA [HC2263], the “furin cleavage Z-score” value (7.5 min) was 0.411 (inactive), the “furin cleavage Z-score” value (15 min) is -0.918 (inactive) and the “furin cleavage Z-score” value (30 min) was -0.927 (inactive).
